Only some compounds are listed: those with a hit (about 2.4% of all), similar ones and a draw of the others.
eIF4H FP inh: inhibitors of RNA binding by human eIF4H. 0.94% of 290,000 active. inhibition, % at 35 µM. eIF4H fluorescence polarization binding assay;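 note: calls also rest on retests at 20 µM and on dose response follow-up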
PHOSPHO1 inh: blocks human PHOSPHO1 phosphatase activity | inhibition, % at 13.3 µM | AID 1565 | recombinant PHOSPHO1, absorbance phosphatase assay | Q8TCT1 | 1.1% of 290,000 active; in the data active = inhibition above about 60%
Target sequence (Q8TCT1 whole entry, looked up): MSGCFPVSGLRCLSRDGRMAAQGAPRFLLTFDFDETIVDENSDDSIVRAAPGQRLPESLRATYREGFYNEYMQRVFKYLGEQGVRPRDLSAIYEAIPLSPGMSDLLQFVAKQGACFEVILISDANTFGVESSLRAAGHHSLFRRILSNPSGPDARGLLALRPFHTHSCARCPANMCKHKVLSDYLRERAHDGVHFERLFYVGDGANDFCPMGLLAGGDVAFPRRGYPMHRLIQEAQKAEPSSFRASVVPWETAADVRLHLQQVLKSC
Efa HMGR inh: blocks class II HMG-CoA reductase of Enterococcus faecalis | purified E. faecalis HMGR, NADPH absorbance 340 nm kinetic | inhibition, % at 10 µM | 0.41% of 190,000 active;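 active = inhibition above a set limit, the median over all tested compounds plus 3 SD, cut at about 9.5% in these data; inconclusive = no clear call, values can overlap the other calls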;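 note: enzyme runs in reverse so mevalonate oxidation gives rising NADPH absorbance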
PABP1 MLLE inh: inhibitors of microRNA-mediated deadenylation, human PABP1 MLLE binding. inhibition, % at 20 µM. 0.36% of 360,000 active. P11940. GST-MLLE / FITC-PAM2 fluorescence polarization; in the data active = inhibition above about 35%, passing the limit was not always enough
PABP FP inh: PABP-poly(A) binding inhibition; AID 2014; P11940; calls only at 35 µM; PABP-poly(A) RNA binding, fluorescence polarization; 1% of 290,000 active;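 note: calls also rest on retests at 20 µM and on dose response follow-up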
Hits are given with their value. Unless noted, the rule behind the calls is not given here.

Screening ClN=C1C=CC=CC1=NCl returned PABP1 MLLE inh inactive.
Screening CC(C)N1CC2=C(OC(N)=C(C#N)C2c2cccnc2)/C(=C/c2cccnc2)C1 (stereo not given) returned eIF4H FP inh 88, PHOSPHO1 inh inactive, Efa HMGR inh inactive, PABP1 MLLE inh inactive and PABP FP inh active.
Screening Oc1c(C=Nc2cccc3cccnc23)sc2ccccc12 returned eIF4H FP inh 125.1, PHOSPHO1 inh inactive, Efa HMGR inh inactive and PABP FP inh active.
For Cc1ccc(O)c(C=Nc2ccc3[nH]ncc3c2)c1 the results were eIF4H FP inh 68, PHOSPHO1 inh inactive, Efa HMGR inh inactive, PABP1 MLLE inh inactive and PABP FP inh active.
For O=C(CSc1n[nH]c(-c2ccccc2Br)n1)NC(=O)NCc1ccco1 the results were eIF4H FP inh inactive, PHOSPHO1 inh inactive, Efa HMGR inh inactive, PABP1 MLLE inh inactive and PABP FP inh inactive.
CCCCNC(=O)c1cc2c(=O)n3cccc(C)c3nc2n1C was read as eIF4H FP inh inactive, PHOSPHO1 inh inactive and PABP FP inh inactive.
`FC(F)Oc1ccc(C2N=C(c3ccccc3)NO2)cc1` (stereo not given) gave eIF4H FP inh inactive, PHOSPHO1 inh inactive, PABP1 MLLE inh inactive and PABP FP inh inactive.
`COc1ccccc1CN(C)C(=O)CN1CCN(S(=O)(=O)c2ccc3c(c2)OCCCO3)CC1` gave PABP1 MLLE inh inactive.
For O=C(CCCn1c(=S)[nH]c2cc3c(cc2c1=O)OCO3)N1CCN(c2ccc(F)cc2)CC1 the results were eIF4H FP inh inactive, PHOSPHO1 inh 68.7, Efa HMGR inh inactive, PABP1 MLLE inh inactive and PABP FP inh inactive.
For CC(C)(C)C(=O)Nc1ccccc1N1CCN(C(=O)c2ccc(Cl)cc2)CC1 the results were eIF4H FP inh 86, PHOSPHO1 inh inactive, Efa HMGR inh inactive, PABP1 MLLE inh inactive and PABP FP inh active.
Screening Cc1ccc2cc(CCNC(=O)c3ccco3)c(=O)[nH]c2c1 returned eIF4H FP inh inactive, PHOSPHO1 inh inactive, Efa HMGR inh inactive, PABP1 MLLE inh inactive and PABP FP inh inactive.
For Oc1ccc(O)c(Cc2nc3ccccc3s2)c1 the results were eIF4H FP inh 82, PHOSPHO1 inh inactive, Efa HMGR inh inactive, PABP1 MLLE inh inactive and PABP FP inh active.
For COC(=O)CCCC1=CC2=CC(=O)C(C)(OC(=O)c3cccs3)C(=O)C2=CN1CCCOC(C)C (stereo not given) the results were eIF4H FP inh inactive, PHOSPHO1 inh inactive, PABP1 MLLE inh inactive and PABP FP inh active.
`Cc1nn(-c2ccccc2)c(C)c1C(=O)N1CCN(S(=O)(=O)c2ccccc2)CC1` gave PABP1 MLLE inh inactive.
For COc1cc(-c2nnc(SCC(=O)c3cc(C)n(CC4CCCO4)c3C)o2)cc(OC)c1OC (stereo not given) the results were eIF4H FP inh 70, PHOSPHO1 inh inactive, Efa HMGR inh inactive, PABP1 MLLE inh inactive and PABP FP inh active.
CCC(CC)C(=O)c1c[nH]c(C(=O)NCc2ccco2)c1 was read as eIF4H FP inh inactive, PHOSPHO1 inh inactive, Efa HMGR inh inactive, PABP1 MLLE inh inactive and PABP FP inh inactive.
For N#CC1=C2SCN(Cc3ccco3)CN2C(=O)CC1c1ccc(Cl)cc1 (stereo not given) the results were eIF4H FP inh inactive, PHOSPHO1 inh 76, PABP1 MLLE inh inactive and PABP FP inh inactive.
O=c1c(C(c2ccc(O)cc2)c2c(O)nc3n(c2=O)CCS3)c(O)nc2n1CCS2 was read as eIF4H FP inh inactive, PHOSPHO1 inh inactive, Efa HMGR inh inactive, PABP1 MLLE inh inactive and PABP FP inh inactive.
For CC(=O)Nc1ccc(-c2ccnc3c2CC(C(=O)NCCC(F)(F)F)O3)cc1 (stereo not given) the results were PABP1 MLLE inh inactive.
COc1ccc2[nH]c(=S)[nH]c2c1 was read as eIF4H FP inh inactive, PHOSPHO1 inh 92, Efa HMGR inh inactive, PABP1 MLLE inh inactive and PABP FP inh inactive.
For CCC1(C)Cc2c(sc3c2c2ncnn2c2nnc(SCC(=O)NCc4ccco4)n32)CO1 (stereo not given) the results were eIF4H FP inh inactive, PHOSPHO1 inh 65, Efa HMGR inh inactive, PABP1 MLLE inh inactive and PABP FP inh inactive.
For CCN1C(=O)[C@H]2[C@@H](c3ccc(OC)cc3)N[C@]3(CCCN(Cc4ccc(F)cc4)C3=O)[C@H]2C1=O the results were PABP1 MLLE inh inactive.
Screening CCc1ccc(-c2nc(SCC(=O)NC3CCS(=O)(=O)C3)n[nH]2)cc1 (stereo not given) returned PABP1 MLLE inh inactive.
For C#CCN1C(=O)S/C(=C\c2ccc(-c3ccc(C(=O)O)cc3C)o2)C1=O the results were eIF4H FP inh 76, PHOSPHO1 inh inactive, PABP1 MLLE inh inactive and PABP FP inh active.
Screening N#Cc1cnc2nc1NCCCCCCC2 returned PABP1 MLLE inh inactive.
`Cc1ccsc1/C=C1/NC(=O)N(Cc2ccc(F)cc2)C1=O` gave eIF4H FP inh inactive, PHOSPHO1 inh inactive, Efa HMGR inh 15, PABP1 MLLE inh inactive and PABP FP inh inactive.
S=c1[nH]nc(-c2cc(-c3ccco3)[nH]n2)n1-c1ccccc1Cl was read as eIF4H FP inh inactive, PHOSPHO1 inh 86, Efa HMGR inh inactive, PABP1 MLLE inh inactive and PABP FP inh inactive.
O=C(O)CCC(=O)c1ccc2c(c1)CCCC2 was read as eIF4H FP inh inactive, PHOSPHO1 inh inactive, Efa HMGR inh inactive, PABP1 MLLE inh inactive and PABP FP inh inactive.
CCc1oc(C(=O)O)cc1CN(CC)CC was read as eIF4H FP inh inactive, PHOSPHO1 inh inactive, Efa HMGR inh inactive, PABP1 MLLE inh inactive and PABP FP inh inactive.
Screening Cc1cccc(NC(=O)Cn2c(=O)n(C)c3ccccc32)c1 returned eIF4H FP inh inactive, PHOSPHO1 inh inactive, Efa HMGR inh 11.8, PABP1 MLLE inh inactive and PABP FP inh inactive.
For COc1ccc(-c2nc(=S)[nH][nH]2)cc1 the results were eIF4H FP inh inactive, PHOSPHO1 inh 96.2, Efa HMGR inh inactive, PABP1 MLLE inh inactive and PABP FP inh inactive.
For OC[C@H]1O[C@@H](n2cnc3c(Nc4ccccc4)ncnc32)[C@H](O)[C@@H]1O the results were eIF4H FP inh active, PHOSPHO1 inh inactive, Efa HMGR inh inactive, PABP1 MLLE inh inactive and PABP FP inh active.
O=C(CSc1n[nH]c(-c2ccccc2Br)n1)NCCN1C(=O)CSC1=O was read as eIF4H FP inh active, PHOSPHO1 inh inactive, Efa HMGR inh inactive, PABP1 MLLE inh inactive and PABP FP inh inactive.
Cc1ccc(N=Cc2nc(-c3ccc(C)cc3)oc2O)cc1 was read as eIF4H FP inh inactive, PHOSPHO1 inh inactive, Efa HMGR inh inactive, PABP1 MLLE inh inactive and PABP FP inh inactive.
